# Measured values as given in PubChem BioAssay (NCATS).
# Results filed as inconclusive are left out. Entries that show only a call come without a potency. Calls of active or inactive are those of the source. Unless noted, calls come from the whole dose curve; as a rule, active = well fitted curve in the direction sought with a large enough effect; inconclusive = small, poorly fitted or top-dose-only effect, or another doubt; inactive = no such curve, though single readings can be large; an effect the other way counts as inactive or inconclusive.
# Assays:
# [1] = HEK293 18hr Apoptosis Induction qHTS against the NCATS CANVASS Library (AID 1347357)
# Summary of the method: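 HEK293 cells (500 per well, DMEM with 10% FBS) were treated with natural products, incubated 18 hours at 37 degrees C, then caspase-3/7 activity was read by Caspase-Glo luminescence after 15 min at room temperature.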
# [2] = HPAF-II 12hr Apoptosis Induction qHTS against the NCATS CANVASS Library (AID 1347358)
# Summary of the method: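 HPAF-II cells (500/well, DMEM + 10% FBS) were exposed to compounds for 12 hours at 37 degrees C. Caspase-3/7 activity was then read by Caspase-Glo 3/7 luminescence after 15 min at room temperature.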
# [3] = HEK293 24hr Apoptosis Induction qHTS against the NCATS CANVASS Library (AID 1347359)
# Summary of the method: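 HEK293 cells, 500 per well, exposed to an 11-point compound series for 24 hours at 37 degrees C. Caspase 3/7 activity read by Caspase-Glo luminescence (DEVD substrate) after 15 min at room temperature.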
# [4] = HPAF-II 18hr Apoptosis Induction qHTS against the NCATS CANVASS Library (AID 1347360)
# Summary of the method: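 HPAF-II cells (500/well, DMEM + 10% FBS) were exposed to compounds for 18 hours at 37 degrees C. Caspase-3/7 activity was then read by Caspase-Glo 3/7 luminescence after 15 min at room temperature.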
# [5] = HEK293 12hr Apoptosis Induction qHTS against the NCATS CANVASS Library (AID 1347361)
# Summary of the method: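 Read-out: Caspase-Glo 3/7 luminescence (DEVD substrate), 15 min RT. Preceded by 12 h compound exposure of HEK293, 500 cells/well, 11-pt qHTS titration; doxorubicin titration as control.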
# [6] = target: Luciferin 4-monooxygenase (Photinus pyralis) (UniProt P08659); test: Firefly luciferase counterscreen qHTS: Assay Interference Panel against the NCATS CANVASS Library (AID 1347363); note: series mostly up to about 57 µM
# Sequence of Luciferin 4-monooxygenase (Photinus pyralis) (P08659 whole entry, looked up): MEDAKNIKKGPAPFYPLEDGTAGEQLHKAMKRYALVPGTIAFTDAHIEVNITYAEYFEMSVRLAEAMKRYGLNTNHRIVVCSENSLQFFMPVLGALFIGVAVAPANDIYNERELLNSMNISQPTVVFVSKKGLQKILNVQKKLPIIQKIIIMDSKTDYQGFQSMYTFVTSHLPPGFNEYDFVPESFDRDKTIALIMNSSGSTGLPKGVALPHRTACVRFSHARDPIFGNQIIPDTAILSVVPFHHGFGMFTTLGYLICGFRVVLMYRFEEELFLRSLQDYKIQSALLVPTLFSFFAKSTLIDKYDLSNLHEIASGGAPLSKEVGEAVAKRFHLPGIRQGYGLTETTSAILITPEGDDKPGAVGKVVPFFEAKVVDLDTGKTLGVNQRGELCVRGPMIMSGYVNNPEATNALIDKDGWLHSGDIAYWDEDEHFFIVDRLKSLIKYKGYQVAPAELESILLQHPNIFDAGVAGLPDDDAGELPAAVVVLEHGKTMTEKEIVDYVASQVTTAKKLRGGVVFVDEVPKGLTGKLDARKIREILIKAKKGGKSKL
# Summary of the method: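 Purified P. pyralis luciferase (0.04 ug/mL, 4x reagent) added to Tris-acetate buffer with 0.013 mM D-luciferin, 0.013 mM ATP and 13.3 mM Mg-acetate; compounds preincubated 15 min, then luminescence read after 5 min, RT.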
# [7] = qHTS for ATAD5 Agonist screened against the NCATS CANVASS Library (AID 1347367);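 note: luciferase reporter driven by ATAD5 which rises upon DNA damage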
# Summary of the method: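 HEK293T cells stably carrying an ATAD5-controlled luciferase reporter (2000 cells/well) attached for 5 hr, then received compounds in an 11-point series for 16hr at 37C. Luminescence was read after a 30 min room-temperature reagent step.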
# [8] = J3T Cancer Cell Toxicity qHTS against the NCATS CANVASS Library (AID 1347371); note: potency is the fitted concentration of half-maximal effect
# Summary of the method: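 J3T dog glioma cells (500 cells/well) were exposed to compounds in an 11-point series for 72 hr at 37C, 5% CO2. Cytotoxicity was read as ATP content by CellTiterGlo luminescence.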
# [9] = target: Nuclear receptor subfamily 1 group I member 3 (Homo sapiens) (UniProt Q14994); test: qHTS for Constitutive Androstane Receptor (CAR) Agonist screened against the NCATS CANVASS Library (AID 1347373);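 note: every well also contained 1.5 µM PK11195 alongside the test compound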
# Sequence of Nuclear receptor subfamily 1 group I member 3 (Homo sapiens) (Q14994 whole entry, looked up): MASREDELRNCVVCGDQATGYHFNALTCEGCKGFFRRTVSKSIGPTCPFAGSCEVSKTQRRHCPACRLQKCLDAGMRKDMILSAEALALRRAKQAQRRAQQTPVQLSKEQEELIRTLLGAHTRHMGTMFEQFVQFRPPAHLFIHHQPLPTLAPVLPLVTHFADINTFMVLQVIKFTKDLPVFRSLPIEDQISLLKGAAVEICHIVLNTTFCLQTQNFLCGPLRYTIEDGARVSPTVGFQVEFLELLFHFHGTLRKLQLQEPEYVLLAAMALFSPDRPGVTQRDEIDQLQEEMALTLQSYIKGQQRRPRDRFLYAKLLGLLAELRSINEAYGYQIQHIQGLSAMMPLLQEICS
# Summary of the method: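 HepG2 cells stably expressing hCAR and a CYP2B6-2.2kb luciferase reporter were treated for 24hr at 37C with compounds (11-point qHTS) in the presence of 1.5uM PK11195. Reporter activation was read by ONE-Glo luminescence.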
# [10] = qHTS for Hypoxia signaling pathway (HIF-1) agonists against the NCATS CANVASS Library (AID 1347375)
# Summary of the method: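 HRE-bla ME-180 cells (beta-lactamase reporter under hypoxia responsive element) in 0.5% dialyzed FBS medium, 5 h at 37C, then compound 17 h, 11-point qHTS series. CCF4-AM FRET substrate 2 h RT; 460/530 nm emission read.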
# [11] = 10-beta competent E. coli microbial cell viability qHTS against the NCATS CANVASS Library (AID 1347376); note: series mostly up to about 46 µM
# Summary of the method: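 10-beta competent E. coli (0.9 OD culture diluted to 0.2 OD) exposed to compounds in an 11-point qHTS series, incubated overnight at 37C, 5% CO2. Viability read as ATP by BacTiter-Glo luminescence after 20 min at room temperature.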
# [12] = DH5-alpha competent E. coli microbial cell viability qHTS against the NCATS CANVASS Library (AID 1347377); conditions: outcome: dose series up to 46.1 µM unless noted
# Summary of the method: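 DH5-alpha E. coli suspension (0.9 OD culture diluted to 0.2 OD) exposed to compounds in an 11-point series, overnight at 37C, 5% CO2. Viability read as ATP by BacTiter-Glo luminescence after 20 min at room temperature.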
# [13] = Cytotoxicity qHTS for assessment of Hepg2 cells membrane integrity screened against the NCATS CANVASS Library (AID 1347387)
# Summary of the method: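 HepG2 cells (2000/well) attached overnight at 37C, then received compounds in an 11-point series at 0.59 nM - 46 uM final for 5 hr. LDH release was detected fluorometrically (ex 560/em 590 nm) with CytoTox-ONE reagent after 10 min at room temperature.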
# [14] = qHTS for activators of dead-cell proteases activity screened against the NCATS CANVASS Library (AID 1347392);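 note: luminescence from protease leaking out of membrane-damaged cells cleaving impermeant substrate; rising signal means more cytotoxicity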
# Summary of the method: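 HepG2 cells, 2000/well, attached 18 h at 37C, then exposed to compounds (11-point qHTS) for 5 h. Dead-cell protease release read as luminescence from cell-impermeant AAF-aminoluciferin substrate after 15 min at room temperature.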
# [15] = Redox Reaction Profiling qHTS: Assay Interference Panel against the NCATS CANVASS Library (AID 1347401)
# Summary of the method: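 Compounds in 11-point series incubated with 5 uM resazurin and 200 uM DTT in 50 mM HEPES pH 7.3, 50 mM NaCl. Resorufin fluorescence (Ex 525/Em 598) read before and after 15 min in the dark.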
# [16] = qHTS drug screen for cell cycle checkpoint inhibitors in PARPi-resistant BRCA-mutant ovarian cancer cell lines. (AID 1963452; calls by dose curve; note: potency is the fitted concentration of half-maximal effect); conditions: PEO1/OlaR viability, CellTiter-Glo luminescence, 96 h; for Z-AUC: stronger effect = lower value
# Summary of the method: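 PEO1, PEO4 and PEO1/OlaR ovarian cancer cells, 600 per well, exposed 96 h at 37C to a dilution series. Viability read by CellTiter-Glo luminescence, normalized to DMSO and empty wells; activity summarized as Z-AUC.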
# [17] = measured here: PEO1 parental Z-AUC
compound,measurement,setting,value
C[N+](C)(C)CCc1c[nH]c2ccccc12,outcome,[1],inactive
same,outcome,[2],inactive
same,outcome,[3],inactive
same,outcome,[4],inactive
same,outcome,[5],inactive
same,Potency,[6],inactive
same,Potency,[7],inactive
same,Potency,[8],inactive
same,Potency,[9],inactive
same,outcome,[10],inactive
same,outcome,[11],inactive
same,outcome,[12],inactive
same,outcome,[13],inactive
same,outcome,[14],inactive
same,Potency,[15],inactive
C=C[C@H]1CN2CCc3c([nH]c4cccc(OC)c34)[C@@H]2C[C@@H]1/C(=C\OC)C(=O)OC,outcome,[1],inactive
same,outcome,[2],inactive
same,outcome,[3],inactive
same,outcome,[4],inactive
same,outcome,[5],inactive
same,Potency,[6],inactive
same,Potency,[7],inactive
same,Potency,[8],inactive
same,Potency,[9],inactive
same,outcome,[10],inactive
same,outcome,[11],inactive
same,outcome,[12],inactive
same,outcome,[13],inactive
same,outcome,[14],inactive
same,Potency,[15],inactive
C[C@]12CC(O)C3[C@@H](CCC4C[C@@H](O)CC[C@@]43CO)[C@@]1(O)CC[C@@H]2C1=CC(=O)OC1 (some centres not stated),outcome,[1],inactive
same,outcome,[2],inactive
same,outcome,[3],inactive
same,outcome,[4],inactive
same,outcome,[5],inactive
same,Potency,[6],inactive
same,Potency,[7],inactive
same,Potency,[8],14800 nM (active)
same,Potency,[9],inactive
same,outcome,[10],inactive
same,outcome,[11],inactive
same,outcome,[12],inactive
same,outcome,[13],inactive
same,outcome,[14],inactive
same,Potency,[15],inactive
Cn1c(/C=C/CO)c(CO)c2c1C(=O)C=C(N1CC1)C2=O,Z-AUC,[16],-0.176 (inactive)
same,Z-AUC,[16]; [17],-0.939
same,Z-AUC,[16]; measured here: PEO4 Z-AUC,-0.899
Cc1[nH]ncc1-c1cc2nc([C@@H]3CC4CCN3CC4)[nH]c(=O)c2s1,Z-AUC,[16],0.732 (inactive)
same,Z-AUC,[16]; [17],0.621
same,Z-AUC,[16]; measured here: PEO4 Z-AUC,0.645
COC(=O)[C@@]12OC[C@]34[C@H]([C@@H](O)[C@@H]1O)[C@@]1(C)CC(=O)C(O)=C(C)[C@@H]1C[C@H]3OC(=O)[C@H](OC(=O)/C=C(\C)C(C)C)[C@@H]24,Potency,[16],174 nM (active)
same,Z-AUC,[16]; [17],-2.46
same,Z-AUC,[16]; measured here: PEO4 Z-AUC,-2.64
COc1cc2cc(c1Cl)N(C)C(=O)C[C@H](OC(=O)C(C)C)[C@]1(C)O[C@@H]1[C@H](C)[C@@H]1C[C@@](O)(NC(=O)O1)[C@H](OC)/C=C/C=C(\C)C2,Potency,[16],549 nM (active)
same,Z-AUC,[16]; [17],-2.8
same,Z-AUC,[16]; measured here: PEO4 Z-AUC,-2.84
N#CC(O[C@@H]1O[C@H](CO[C@@H]2O[C@H](CO)[C@@H](O)[C@H](O)[C@H]2O)[C@@H](O)[C@H](O)[C@H]1O)c1ccccc1 (some centres not stated),Z-AUC,[16],0.897 (inactive)
same,Z-AUC,[16]; [17],0.644
same,Z-AUC,[16]; measured here: PEO4 Z-AUC,0.881
COc1cc(C)[nH]c(=O)c1CNC(=O)c1c(C)n([C@H](C)C2CCN(CC(F)(F)F)CC2)c2ccccc12,Z-AUC,[16],1.18 (inactive)
same,Z-AUC,[16]; [17],0.708
same,Z-AUC,[16]; measured here: PEO4 Z-AUC,0.343
CCCCCCC(C)(C)c1cc(O)c2c(c1)OC(C)(C)C1CC=C(CO)C[C@H]21 (some centres not stated),Z-AUC,[16],1.02 (inactive)
same,Z-AUC,[16]; [17],0.553
same,Z-AUC,[16]; measured here: PEO4 Z-AUC,0.644
CO/C1=C/C(C)=C\[C@@H](C)[C@@H](O)[C@@H](C)C/C(C)=C\C=C/[C@H](OC)[C@@H]([C@@H](C)[C@@H](O)[C@H](C)[C@@]2(O)C[C@@H](O)[C@H](C)[C@@H](C(C)C)O2)OC1=O,Z-AUC,[16],-2.07 (inactive)
same,Z-AUC,[16]; [17],-2.1
same,Z-AUC,[16]; measured here: PEO4 Z-AUC,-2.32
CC(N[C@H]1C[C@@H]1c1ccccc1)c1ccc2c(c1)OCCO2 (some centres not stated),Z-AUC,[16],-0.77 (inactive)
same,Z-AUC,[16]; [17],0.195
same,Z-AUC,[16]; measured here: PEO4 Z-AUC,-0.131
